Drawing on PubChem BioAssay (NCI), this text covers growth for 14 molecules.

Common to all, as to assay: NCI-60 one-dose screen, 48 h (100 = growth as untreated, 0 = no growth, -100 = all killed)
For one test, the system named is DU-145 prostate. To be noted: 10 µM unless noted.
In the next test the test system is K-562 leukemia. To be noted: 10 µM unless noted.
A further test relates to MALME-3M melanoma. To be noted: 10 µM unless noted.
A further test has as its system MDA-MB-231 breast. The settings on record: 10 µM unless noted.
The next test relates to RXF 393 renal. The settings on record: 10 µM unless noted.
A further test concerns SF-268 CNS. The settings on record: 10 µM unless noted.
In another test the test system is SF-295 CNS. To be noted: 10 µM unless noted.
The next test has as its system SF-539 CNS. To be noted: 10 µM unless noted.
The subject of a further test is UACC-257 melanoma. To be noted: 10 µM.

Each structure is given as a SMILES string. Compounds without any hit were thinned out: in the full panel of roughly 83,000, 20% have a hit.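 Note: values are percent growth. 100 is the growth of untreated cells, values between 100 and 0 indicate rising inhibition; between -100 and 0 indicates cell death.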 Values without a mark were called inactive. The source made the active and inactive calls. Rule for the calls: active = growth percent below 10; inactive = the rest.

Consider `COc1ccc([C@H]2c3[nH]c4ccccc4c3C[C@@H]3C(=O)N(C4CCN(Cc5ccccc5)CC4)CC(=O)N23)c(OC)c1`, for which the growth was 86.3% with DU-145 prostate; 28.8% in the test with K-562 leukemia; 97.1% in the test with MALME-3M melanoma; 77.7% with MDA-MB-231 breast; 41.9% with RXF 393 renal; 63% in the test on SF-268 CNS. Also, the results for the growth with SF-295 CNS, in the test on SF-539 CNS and in the test on UACC-257 melanoma were 94.6%, 81.7% and 94.5%, respectively.
`Oc1ccc(CSc2nnc(-c3ccc(Oc4ccccc4)cc3)o2)c2cccnc12`: the growth in the test with DU-145 prostate is 45.6%; with K-562 leukemia it was 9.13% (active); in the test with MALME-3M melanoma, 70.8%; with MDA-MB-231 breast it was 45.5%; in the test on RXF 393 renal it was 60.6%; in the test on SF-268 CNS, 28.8%. Moreover, the values for the growth in the test on SF-295 CNS, with SF-539 CNS and in the test with UACC-257 melanoma were 1.44% (active), 31.6% and 45.1%, respectively.
On to `Cc1ccc(NC(=O)c2ccc(CN3CCN(C)CC3)c(I)c2)cc1Oc1ccc(-c2[nH]nc3ncnc(N)c23)cc1`, for which the growth in the test on DU-145 prostate is 99.6%; in the test on K-562 leukemia, 1.61% (active); in the test with MALME-3M melanoma, -72.7% (active); in the test with MDA-MB-231 breast it was 39.3%; in the test with RXF 393 renal, 44.9%; with SF-268 CNS it was 90.3%. The values for the growth with SF-295 CNS, with SF-539 CNS and in the test with UACC-257 melanoma were 78.4%, 67.5% and -46.4% (active), respectively.
Take `Cc1ccc(NC(=O)c2ccc(CN3CCN(C)CC3)c(C(F)(F)F)c2)cc1Oc1ccc(-c2[nH]nc3ncnc(N)c23)cc1`: the growth with DU-145 prostate is 95.3%; in the test on K-562 leukemia it was 2.49% (active); in the test on MALME-3M melanoma it was -12% (active); in the test on MDA-MB-231 breast, 67.5%; in the test on RXF 393 renal, 42.3%; in the test on SF-268 CNS it was 88%. Also, the values for the growth with SF-295 CNS, in the test on SF-539 CNS and in the test on UACC-257 melanoma were 82.8%, 60.2% and 58.5%, respectively.
As for `O=C1CC2(CCOCC2)Oc2ncccc21`, the growth in the test on DU-145 prostate is 97.7%; with K-562 leukemia, 4.49% (active); in the test with MALME-3M melanoma it was -31.6% (active); with MDA-MB-231 breast, 8.5% (active); in the test with RXF 393 renal it was 92.8%; with SF-268 CNS it was 65.2%. Besides, the growth is 109% with SF-295 CNS, 27.7% in the test on SF-539 CNS and 79.2% in the test with UACC-257 melanoma.
Regarding `COc1ccc(N2C(=O)c3cc(OC)c(OC)cc3NC2SCc2ccccc2)cc1` (stereo unspecified), the growth in the test with DU-145 prostate is 110%; in the test with K-562 leukemia, 88.6%; in the test with MALME-3M melanoma, 95.2%; in the test with MDA-MB-231 breast it was 91.5%; in the test on RXF 393 renal, 144%; in the test with SF-268 CNS, 110%. Also, the growth was 103% with SF-295 CNS, 94.3% with SF-539 CNS and 105% with UACC-257 melanoma.
Regarding `O=C(NCCCNc1cc(-c2cn(-c3ccccc3)nc2-c2cccc(O)c2)ccn1)Nc1cccc(C(F)(F)F)c1`, the growth in the test on DU-145 prostate was 66.9%; with K-562 leukemia it was 13.3%; in the test with MALME-3M melanoma it was 17.7%; in the test with MDA-MB-231 breast it was 18.6%; with RXF 393 renal, -14% (active); in the test on SF-268 CNS it was 38.6%. The growth is -15.3% (active) with SF-295 CNS, 27.5% in the test on SF-539 CNS and 21.1% in the test on UACC-257 melanoma.
In the case of `CNC(=O)c1cc(N2CCc3cc(NC(=O)Nc4ccc(Cl)c(Cl)c4)ccc32)ccn1`, the growth in the test with DU-145 prostate was 97.1%; in the test with K-562 leukemia, 78.2%; in the test on MALME-3M melanoma it was 68.3%; with MDA-MB-231 breast, 90.9%; in the test with RXF 393 renal, -2.71% (active); in the test with SF-268 CNS, 104%. The values for the growth with SF-295 CNS, in the test with SF-539 CNS and with UACC-257 melanoma were 71.9%, 55.7% and 79.8%, respectively.
Regarding `NS(=O)(=O)c1ccc(Nc2nc(N/N=C/c3ccc(C(F)(F)F)cc3)nc(Nc3ccccc3)n2)cc1`, the growth with DU-145 prostate was 39.3%; with K-562 leukemia it was 17.5%; in the test on MALME-3M melanoma it was 22.4%; in the test with MDA-MB-231 breast, 26.1%; in the test on RXF 393 renal it was -39.5% (active); with SF-268 CNS, 50.4%. The growth with SF-295 CNS is 4.66% (active); in the test with SF-539 CNS, 23.8%; with UACC-257 melanoma, 39.6%.
For the molecule `Cc1ccc(S(=O)(=O)N/N=C/c2cn(-c3ccc(F)cc3)nc2-c2ccc(S(C)(=O)=O)cc2)cc1`, the growth is 114% in the test on DU-145 prostate; 102% with K-562 leukemia; 71% in the test on MALME-3M melanoma; 104% in the test with MDA-MB-231 breast; 117% in the test on RXF 393 renal; 104% in the test on SF-268 CNS. In addition, the growth in the test with SF-295 CNS was 103%; in the test with SF-539 CNS it was 97.7%; with UACC-257 melanoma, 99.3%.
Regarding `Fc1ccc(-c2cc3nc(C(Cl)Cl)nc(-c4cccs4)n3n2)cc1`, the growth is -21.8% (active) with DU-145 prostate; 44.5% with K-562 leukemia; 62.5% in the test on MALME-3M melanoma; -15.2% (active) with MDA-MB-231 breast; -44.1% (active) with RXF 393 renal; 13.3% with SF-268 CNS. Also, the results for the growth with SF-295 CNS, with SF-539 CNS and with UACC-257 melanoma were -7.41% (active), -2.29% (active) and 46.2%, respectively.
Take `C#Cc1ccc(NC(=O)c2ccc(/C=C/C(=O)c3nccn3C)cc2)c(F)c1`: the growth in the test on DU-145 prostate was 27.5%; with K-562 leukemia, 12%; in the test on MALME-3M melanoma it was 89.8%; in the test on MDA-MB-231 breast, 23.6%; in the test on RXF 393 renal, 10.5%; in the test with SF-268 CNS, 28%. Moreover, the growth in the test on SF-295 CNS was 26.1%; in the test with SF-539 CNS it was -22.5% (active); in the test with UACC-257 melanoma, 64.7%.
Take `Cc1[nH]nc2ccc(-c3nc4cnc(N5CCN(C)CC5)cn4c3Nc3ccc(F)cc3Br)cc12`: the growth in the test with DU-145 prostate was 51.8%; with K-562 leukemia, 5.31% (active); with MALME-3M melanoma, 76.8%; in the test on MDA-MB-231 breast, 8.94% (active); in the test on RXF 393 renal, 63.3%; with SF-268 CNS, 75.8%. Besides, the growth is 66.3% in the test with SF-295 CNS, -54.9% (active) with SF-539 CNS and 78.8% with UACC-257 melanoma.
For the molecule `O=S(=O)(NCCCNc1nccc(-n2cnc3ccccc32)n1)c1ccc(F)cc1`, the growth with DU-145 prostate was 87.2%; in the test on K-562 leukemia it was 37.2%; with MALME-3M melanoma, 86.1%; in the test on MDA-MB-231 breast it was 74.4%; with RXF 393 renal, 163%; in the test with SF-268 CNS it was 86.3%. The growth in the test with SF-295 CNS was 70.6%; in the test with SF-539 CNS, 86.2%; in the test on UACC-257 melanoma, 66.2%.
